This is an account of results in PubChem BioAssay AID598 (SRMLSC, 2007).

In all, about 85,000 compounds went through this assay and about 5,100 (6%) were called active.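 Rule for the calls: active = viability at or below 40%; inactive = viability above 40%.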 The sample as a whole holds a higher share of actives than the screen did.

The nature of the assay: H69AR cell viability reduction – human, 86K library, primary screen (AID 598).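 Note: multidrug resistant small cell line overexpressing MRP-1 efflux transporter; 100% = mean luminescence of untreated control wells.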 Conditions: H69AR lung tumor viability, ATP luminescence, 72 h; at 10 µM; hits give low values.
What is called viability is a read-out of living cells in per cent, often relative to untreated cells. Consider `O=C(CCn1c(SCC(=O)c2ccccc2)nc2ccccc2c1=O)NCc1ccc(F)cc1`, for which the viability was 97.6% (inactive).

For the compound `Cc1cccc(C)c1NC(=O)CCCSc1nnc(-c2ccco2)n1-c1ccccc1`, the viability is 34.3% (active).

For the compound `Cc1ccc(-n2ncc3c(=O)n(-c4ccc(C)c(C)c4)c(-c4ccco4)nc32)cc1`, the viability is 31.3% (active).

Take `O=C(Cn1cnc2c(cnn2-c2ccccc2)c1=O)NCc1ccccc1`: the viability was 30.8% (active).

`COc1ccc(NC(=O)/C(Cl)=C(/Cl)S(=O)Cc2ccc(C)cc2)cn1` (stereo not drawn): the viability was 0.7% (active).

For the compound `Cc1ccc(S(=O)(=O)NCCSC(C)(C)C)cc1`, the viability is 106% (inactive).

For the compound `Cc1ccccc1CSCCNC(=O)c1ccc(Cl)c(S(=O)(=O)N2CCOCC2)c1`, the viability was 24.7% (active).

For the compound `O=C(NC1CCC(O)CC1)c1ccc(S(=O)(=O)NCc2ccco2)cc1` (stereo not drawn), the viability was 96.7% (inactive).

Turning to `Cc1ccc(S(=O)(=O)N(C)C2(C)CCS(=O)(=O)C2)cc1` (stereo not drawn), the viability was 109% (inactive).

On to `Cc1cc2c(c(=O)n1Cc1ccco1)C(c1ccccc1)C(C#N)=C(N)O2` (stereo not drawn), for which the viability is 70% (inactive).

Take `CCOc1ccc2[nH]c(=O)c(CN(Cc3nnnn3CCc3ccccc3)CC3CCCO3)cc2c1` (stereo not drawn): the viability was 85.5% (inactive).

As to `Cc1nnc(NCCO)c2ccccc12`, the viability was 89.8% (inactive).

For the compound `Cc1ccc(OC(=O)c2ccccc2C(=O)OCC(F)(F)C(F)F)cc1`, the viability is 99.1% (inactive).

In the case of `Cn1c(Cc2cccc3ccccc23)nnc1SCC(=O)N1CCN(c2cccc(Cl)c2)CC1`, the viability was 38.5% (active).

For `N#Cc1c(NC(=O)CSc2nc3ccccc3c(=O)n2Cc2ccco2)sc2c1CCCC2`, the viability is 3.86% (active).

On to `NC(=O)c1sc2nc3c(c(-c4ccccc4)c2c1N)CCC3`, for which the viability was 73.2% (inactive).

Regarding `COC(=O)c1cc(NC(=O)C2C3C=CC(C3)C2C(=O)O)cc(C(=O)OC)c1` (stereo not drawn), the viability is 94.8% (inactive).

`CC(N=Cc1nc(-c2ccccc2)oc1O)c1ccccc1` (stereo not drawn): the viability is 94.3% (inactive).

Consider `Cc1ccc(C)c(N2C(=O)CS/C2=N\NC(=O)c2ccccc2Cl)c1`, for which the viability is 101% (inactive).

For `CCCCn1c(SCC(=O)NCCc2ccc(OC)c(OC)c2)nc2c1c(=O)n(C)c(=O)n2C`, the viability is 86.6% (inactive).

`CCOC(=O)c1[nH]c(C)c(C(=O)OCC(=O)N2c3ccccc3CC2C)c1C` (stereo not drawn): the viability was 87% (inactive).

On to `Cc1cccc(N2C(=O)c3cccnc3C2=O)c1`, for which the viability was 92.3% (inactive).

Consider `CCCNC(=O)c1ccccc1NC(=O)CSCc1ccc(OC)cc1`, for which the viability is 83.9% (inactive).

Consider `CCn1c(CNC(=O)c2ccccc2)nnc1SCC(=O)N1CCN(c2ccccc2)CC1`, for which the viability was 90.4% (inactive).

As for `COC(=O)CNC(=O)c1ccccc1F`, the viability was 85.2% (inactive).

`CCOC(=O)C1CCCN(C(=O)CN(c2ccc(OC)cc2)S(=O)(=O)c2c(C)noc2C)C1` (stereo not drawn): the viability was 78.5% (inactive).

As for `Cc1ccc(NS(=O)(=O)c2c(C)[nH]c(=O)[nH]c2=O)cc1C`, the viability was 112% (inactive).

`COC(CNC(=O)Cn1ncc2ccsc2c1=O)OC`: the viability is 101% (inactive).

Regarding `Cc1ccc(NC(=O)N2CCC(c3nc4c(nnn4Cc4c(F)cccc4Cl)c(=O)[nH]3)CC2)cc1`, the viability was 67.6% (inactive).

On to `Cc1nn(Cc2ccccc2)c2c1C(c1ccccc1)C(C#N)=C(N)O2` (stereo not drawn), for which the viability is 76.3% (inactive).

As for `COC(=O)c1oc2ccc(Br)cc2c1NC(C)=O`, the viability was 95% (inactive).

As to `CCCNC(=O)N1CCN(C(=O)NCCC)CC1`, the viability was 104% (inactive).

Regarding `O=C(CN1CCN(C(=O)c2ccco2)CC1)Nc1ccc2c(c1)OCO2`, the viability was 110% (inactive).

On to `Cc1cccc(-n2c(N)c(C(=O)N3CCN(C)CC3)sc2=S)c1`, for which the viability was 94.4% (inactive).

As to `O=C(CSCc1ccccc1)N1CCc2ccccc21`, the viability is 84.8% (inactive).

With `CCN(CC)S(=O)(=O)c1cccc(C(=O)NCC(=O)OCC(=O)NCc2ccccc2)c1`, the viability was 87.6% (inactive).

For `CCOC(=O)N1CCN(C(=O)CN(C2CCCCC2)S(C)(=O)=O)CC1`, the viability is 84.9% (inactive).

In the case of `O=C(CN1C(=O)CC(c2ccccc2)=Nc2ccccc21)NC1CCCCC1`, the viability is 77.6% (inactive).

As for `CCCCN(CC)CCNC(=O)c1[nH]c(C)c(C(C)=O)c1C`, the viability was 101% (inactive).

`Cc1ccc(S(=O)(=O)c2c(COC(=O)c3cccc(Cl)c3)c(-c3ccccc3)nn2C)cc1`: the viability is 87.9% (inactive).

`CC(C)Oc1ccc(C(=O)NC(C)(C)CO)cc1`: the viability was 106% (inactive).

For the compound `CC1(C)CCc2nc(SCc3ccccc3)c(C#N)cc2C1`, the viability is 81.4% (inactive).

Regarding `CCCCc1nnc(NC(=O)CS(=O)(=O)Cc2ccccc2)s1`, the viability was 97% (inactive).

For `O=C(Nc1nnc(SCc2ccccc2)s1)c1ccco1`, the viability is 96% (inactive).

In the case of `COC(=O)c1cccc(-n2[nH]nnc2=S)c1`, the viability is 87.1% (inactive).

`Cc1nn(C(C)CC(=O)O)c(C)c1C` (stereo not drawn): the viability was 98.2% (inactive).

As to `CC(C)c1ccc(OCC(O)Cn2cnc3ccccc32)cc1` (stereo not drawn), the viability was 82.6% (inactive).

On to `Cc1ccccc1-n1c(SCC(=O)NCc2cccs2)nnc1-c1ccncc1`, for which the viability was 89.8% (inactive).

`CCC1CCCCN1CCCNC(=O)C1CCC(Cn2c(=O)[nH]c3ccccc3c2=O)CC1` (stereo not drawn): the viability is 77.4% (inactive).

As to `Cc1ccc(OC(=O)c2cc3ccccc3o2)cc1`, the viability was 104% (inactive).

`CC(C)Cn1c(N)c(C(=O)NCc2cccs2)c2nc3ccccc3nc21`: the viability was 1.75% (active).

On to `COc1ccc(C)cc1N(C)C(=O)c1coc(=O)c2ccccc12`, for which the viability was 94.7% (inactive).

For `O=C(Nn1cc(C(=O)N2CCN(c3ccccc3F)CC2)c2ccccc2c1=O)c1cnccn1`, the viability is 34.7% (active).

In the case of `O=C(NCc1ccco1)C1(c2ccc(Cl)cc2)CCCC1`, the viability was 96.8% (inactive).

On to `COC(=O)c1ccccc1NC(=O)CN(Cc1ccc(Cl)cc1)S(C)(=O)=O`, for which the viability is 60.9% (inactive).

Take `C=CCn1c(SCC(=O)NCc2ccccc2)nnc1-c1cc(Br)ccc1O`: the viability is 87.8% (inactive).

Take `CC1CCC(N2CC(=O)N(Cc3ccc4c(c3)OCO4)C(c3ccc(F)cc3)C2=O)CC1` (stereo not drawn): the viability is 100% (inactive).

With `COc1cccc(OCC(O)CN2CCN(CCO)CC2)c1` (stereo not drawn), the viability is 96.9% (inactive).

As for `COc1ccccc1NC(=O)CSc1nc2sc(C)c(C)c2c(=O)n1Cc1ccco1`, the viability is 58.9% (inactive).

With `CC1Cc2ccccc2N1C(=O)CSc1nc2ccccc2o1` (stereo not drawn), the viability is 74.2% (inactive).

For `Cc1nnc(NC(=O)CCCOc2ccccc2)s1`, the viability is 93.8% (inactive).

Regarding `COc1ccccc1NC(=O)/C=C/C(N)=O`, the viability was 2.11% (active).

On to `Cc1ccc(S(=O)(=O)NCCN2CCOCC2)cc1C`, for which the viability was 100% (inactive).

Consider `Cc1cc(NC(=O)c2cc(-c3cccs3)on2)nn1Cc1ccc(Cl)cc1`, for which the viability is 26.1% (active).

On to `CCC(C)NC(=O)CCCc1ccccc1` (stereo not drawn), for which the viability was 86.3% (inactive).

With `CN1C(=O)C(CC(N)=O)N(NC(=O)c2ccc(Cl)cc2)C1=S` (stereo not drawn), the viability was 98% (inactive).

Take `CC(=O)NC1=NN(C(C)=O)C(C)(c2ccc(Cl)s2)S1` (stereo not drawn): the viability is 17.3% (active).

Take `C=CCn1c(SCc2c(C)noc2C)nc2sc3c(c2c1=O)CCC(C)C3` (stereo not drawn): the viability is 29.4% (active).

For the compound `COc1ccc(C2C(C#N)=C(/N=C/N3CCOCC3)OC3=C2C(=O)CC(C)(C)C3)cc1OC` (stereo not drawn), the viability is 96.7% (inactive).

In the case of `CCCCCCC12CCC(C(=O)O)(CC1)CC2`, the viability was 79.3% (inactive).

For `CCN(CC)CC(=O)c1c[nH]c2ccc(OC)cc12`, the viability was 77.2% (inactive).

As to `COCCNC(=O)C(c1ccc(C)o1)N(Cc1cccs1)C(=O)c1snc(C(N)=O)c1N` (stereo not drawn), the viability was 91.2% (inactive).

With `CS(=O)(=O)N(Cc1nc2sc3c(c2c(=O)[nH]1)CCCC3)C1CCCCC1`, the viability was 16.8% (active).

Consider `CN(C)c1nc(N)nc(CSc2ccccn2)n1`, for which the viability is 91% (inactive).

`CCC(C)NC(=O)CSC1=Nc2ccccc2C2=NC(CCC(=O)NCc3ccco3)C(=O)N12` (stereo not drawn): the viability was 90.7% (inactive).

As to `COc1ccc(C2CC(=O)Nc3cc(C)c(C)cc32)c(OC)c1OC` (stereo not drawn), the viability is 78.6% (inactive).

In the case of `CC1(C)Cc2c(C#N)c(SCc3nc4ccccc4[nH]3)nc(N3CCOCC3)c2CO1`, the viability was 37.1% (active).

Take `Cn1c(=O)c2c(SCC(=O)N3CCOCC3)nc(C3CC3)nc2n(C)c1=O`: the viability is 81.8% (inactive).

On to `CCC(=O)Nc1sc(C(=O)N2CCCCC2)c(C)c1C#N`, for which the viability is 96.9% (inactive).

In the case of `COc1ccc(-c2nnc(SC(C)C#N)o2)cc1` (stereo not drawn), the viability was 86.7% (inactive).

`COc1cc(OC)c(NC(=O)c2ccc(Br)o2)cc1Cl`: the viability is 58.5% (inactive).

For `CCOC(=O)C1=C(CN2CCc3ccccc32)NC(=O)NC1c1ccc(Cl)cc1` (stereo not drawn), the viability was 48.1% (inactive).

In the case of `CCN(CC)CCn1c(=S)[nH]c2ncccc2c1=O`, the viability was 101% (inactive).

For the compound `OC(COc1ccc2c(c1)CCC2)CN1CCN(c2cccc(Cl)c2)CC1` (stereo not drawn), the viability is 75% (inactive).

On to `O=C(O)CCC(=O)NCc1ccc(C(=O)O)cc1`, for which the viability is 96% (inactive).

Take `O=C(NCc1ccco1)c1nc(-c2ccccc2)n(-c2ccccc2)n1`: the viability is 75% (inactive).

With `CCOc1ccccc1NC(=O)c1cccnc1`, the viability was 87.4% (inactive).

Turning to `CC(C)CC(=O)Nc1cc(C(F)(F)F)ccc1N1CCOCC1`, the viability is 80.6% (inactive).

`O=C(CSc1nc2cc3c(cc2c(=O)n1CCC1=CCCCC1)OCO3)NCc1ccco1`: the viability was 36.1% (active).

With `Cc1ccc(C(=O)N2CCCC2)c(F)c1F`, the viability is 87.4% (inactive).

On to `O=C(c1ccco1)N1CCN(C(=O)C2CCCN(S(=O)(=O)c3cccc4nsnc34)C2)CC1` (stereo not drawn), for which the viability was 91.1% (inactive).

In the case of `O=C(c1cccc(C(=O)N2CCN(c3ccc(F)cc3)CC2)c1)N1CCN(c2ccc(F)cc2)CC1`, the viability is 70.1% (inactive).

With `CCC(=O)Nc1ccc2c(c1)nc(CCN1CCN(C)CC1)n2C`, the viability is 74.1% (inactive).

With `CC(C)(C)C(=O)Cn1c(NCCO)nc2ccccc21`, the viability is 98% (inactive).

For the compound `O=C(CCN1CCc2ccccc2C(O)(c2ccccc2)C1)c1ccc2c(c1)OCCO2` (stereo not drawn), the viability was -0.08% (active).

As to `COc1ccc(C2C(C(C)=O)=C(O)C(=O)N2c2nccs2)cc1` (stereo not drawn), the viability is 106% (inactive).

In the case of `CCCOC(=O)c1[nH]c2c(c1C)C(=O)CC(c1cc(OC)c(OC)c(OC)c1)C2` (stereo not drawn), the viability is 80.3% (inactive).

For the compound `COC(=O)c1sccc1-n1cccc1C(=O)C(=O)N1CCCCC1`, the viability was 95.1% (inactive).
